Measured values: PubChem BioAssay
Activity calls are given as the source filed them. Unless noted, the rule behind the calls is not given here.

Experiments:
[1] = test system: Wnt5a (protein binding on small-molecule microarray); assay: Wnt5a binders on small-molecule microarray, primary screen, biophysical, 635/667 nm fluorescence (AID 1142); conditions: 635 nm fluorescence, higher = more signal;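 note: fluorescence read at 667 nm with signal to noise per printed feature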
[2] = cell viability in Huh7 cells, primary screen, cytotoxicity control for HCV replication inhibitor project, CellTiter-Glo luminescence, basal, 48 h (AID 1143); conditions: Huh7 HCV replicon, higher = more signal, called active from +8 up or from −8 down;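 note: Huh7 hepatoma cells carrying a hepatitis C replication reporter with no stimulus; test concentration not given here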
[3] = P. aeruginosa biofilm formation inhibitors, primary screen, PAO1 strain, BacTiter-Glo luminescence, LB-PBS (AID 1144); conditions: 12 h, higher = more signal
[4] = CREB reporter modulators without forskolin, primary screen, cell-based, PC12, CRE-LacZ reporter, unstimulated (AID 1145); conditions: no forskolin, luminescence, 4.5 h, higher = more signal, called active from +8 up or from −8 down
[5] = CREB reporter modulators under forskolin, primary screen, cell-based, PC12, CRE-LacZ reporter, forskolin-stimulated (AID 1146); conditions: luminescence, 4.5 h, higher = more signal, called active from +8 up or from −8 down;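 note: PC12 cells with 6xCRE LacZ reporter stimulated by forskolin 10 µM; beta-galactosidase reporter signal reflecting CREB driven transcription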
[6] = target: Streptavidin (Streptomyces avidinii) (UniProt P22629); assay: streptavidin binders on small-molecule microarray, primary screen, artefact control for SMM compound annotation, biophysical, 635/667 nm fluorescence (AID 1147); conditions: streptavidin binding, higher = more signal;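 note: signal reflects streptavidin binding to arrayed compounds as a control protein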
[7] = small-molecule binders of probe aInhba, primary screen, biochemical, small-molecule microarray, 635/667 nm fluorescence (AID 1148); conditions: higher = more signal;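 note: score merges 667nm spot fluorescence with signal-to-noise for antibody binding to printed compounds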
Torsin-1A (Homo sapiens) [8] = target: Torsin-1A (Homo sapiens) (UniProt O14656); assay: torsin A binders from cell lysate, primary screen, small-molecule microarray, wild-type, 635/667 nm (AID 1149); conditions: COS7 hTOR1A-WT lysate, 635 nm fluorescence, higher = more signal
Torsin-1A (Homo sapiens) [9] = target: Torsin-1A (Homo sapiens) (UniProt O14656); assay: small-molecule binders of mutant TOR1A in lysate, primary screen, cell lysate, small-molecule microarray, COS7 lysate, 635/667 nm fluorescence (AID 1150); conditions: COS7 hTOR1A mutant lysate, 635 nm fluorescence, higher = more signal;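 note: score pools 667 nm emission and signal to noise measuring lysate protein binding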
[10] = test system: Sonic hedgehog protein (Shh); assay: small-molecule binders of Shh protein, primary screen, biochemical, small-molecule microarray, 635/667 nm fluorescence (AID 1151); conditions: small-molecule microarray binding, 635 nm fluorescence; higher = more signal;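 note: Shh protein binding to compounds spotted on small-molecule microarray slides; score combines spot fluorescence intensity with signal-to-noise across triplicate slides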
[11] = E. coli DRC41 culture turbidity changes, primary screen, E. coli filamentation inducer project, strain DRC41, OD650, 48 h (AID 1152);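 note: E. coli MC1000 strain DRC41 lacking acrAB efflux pump and sulA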; conditions: E. coli DRC41 (acrAB sulA), higher = more signal, called active from +8 up or from −8 down
[12] = small-molecule binders of probe aLefty1, primary screen, biochemical, small-molecule microarray, 635/667 nm fluorescence (AID 1153); conditions: higher = more signal;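 note: score merges spot fluorescence with signal-to-noise ratio from the scanned slide images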
[13] = PSAC antagonists in infected red cells, primary screen, cell-based, P. falciparum Indochina, OD700, 1 h (AID 1154); conditions: P. falciparum Indochina infected RBC osmotic lysis, higher = more signal, called active from +8 up or from −8 down
[14] = PSAC antagonists in infected red cells, primary screen, cell-based, P. falciparum Indochina, OD700, 2 h (AID 1155);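 note: lysis reports solute entry through the parasite surface anion channel PSAC; channel blockers reduce lysis of infected cells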; conditions: P. falciparum Indochina infected erythrocytes, osmotic lysis OD700; higher = more signal, called active from +8 up or from −8 down
[15] = osmotic lysis modulators in infected erythrocytes, primary screen, PSAC antagonist project, cell-based, P. falciparum Indochina, OD700, 3 h (AID 1156); conditions: higher = more signal, called active from +8 up or from −8 down
[16] = PSAC antagonists in infected red cells, primary screen, cell-based, P. falciparum Indochina, OD700, 18 h (AID 1157); conditions: P. falciparum Indochina infected erythrocytes, osmotic lysis OD700, 18 h; higher = more signal, called active from +8 up or from −8 down
[17] = modulators of S6 phosphorylation in cells, primary screen, cell-based, A549, cytoblot, luminescence, serum-stimulated (AID 1158); conditions: A549 phospho-S6 cytoblot, 5 h, higher = more signal;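 note: serum-stimulated A549 lung adenocarcinoma cells; signal is phosphorylated S6 detected by cytoblot immunostaining with HRP secondary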
[18] = target: NADPH oxidase 2 (Homo sapiens) (UniProt P04839); assay: NOX2-dependent H2O2 signal modulators, primary screen, NOX inhibitor project, cell-based, HEK293-NOX2, PMA-stimulated, Amplex Red fluorescence (AID 1159); conditions: 45 min, higher = more signal, called active from +8 up or from −8 down; note: test concentration not given here
[19] = target: NADPH oxidase 4 (Homo sapiens) (UniProt Q9NPH5); assay: NOX4-dependent H2O2 signal modulators, primary screen, NOX inhibitor project, cell-based, HEK293-NOX4, tetracycline-induced, Amplex Red fluorescence (AID 1160); conditions: 45 min, higher = more signal, called active from +8 up or from −8 down
[20] = target: NADPH oxidase 5 (Homo sapiens) (UniProt Q96PH1); assay: NOX5-dependent H2O2 signal modulators, primary screen, NOX inhibitor project, cell-based, HEK293-NOX5, Amplex Red fluorescence (AID 1161); conditions: HEK293-NOX5, ionomycin, 45 min, higher = more signal
NADPH oxidase 5 (Homo sapiens), sequence (Q96PH1 whole entry, looked up): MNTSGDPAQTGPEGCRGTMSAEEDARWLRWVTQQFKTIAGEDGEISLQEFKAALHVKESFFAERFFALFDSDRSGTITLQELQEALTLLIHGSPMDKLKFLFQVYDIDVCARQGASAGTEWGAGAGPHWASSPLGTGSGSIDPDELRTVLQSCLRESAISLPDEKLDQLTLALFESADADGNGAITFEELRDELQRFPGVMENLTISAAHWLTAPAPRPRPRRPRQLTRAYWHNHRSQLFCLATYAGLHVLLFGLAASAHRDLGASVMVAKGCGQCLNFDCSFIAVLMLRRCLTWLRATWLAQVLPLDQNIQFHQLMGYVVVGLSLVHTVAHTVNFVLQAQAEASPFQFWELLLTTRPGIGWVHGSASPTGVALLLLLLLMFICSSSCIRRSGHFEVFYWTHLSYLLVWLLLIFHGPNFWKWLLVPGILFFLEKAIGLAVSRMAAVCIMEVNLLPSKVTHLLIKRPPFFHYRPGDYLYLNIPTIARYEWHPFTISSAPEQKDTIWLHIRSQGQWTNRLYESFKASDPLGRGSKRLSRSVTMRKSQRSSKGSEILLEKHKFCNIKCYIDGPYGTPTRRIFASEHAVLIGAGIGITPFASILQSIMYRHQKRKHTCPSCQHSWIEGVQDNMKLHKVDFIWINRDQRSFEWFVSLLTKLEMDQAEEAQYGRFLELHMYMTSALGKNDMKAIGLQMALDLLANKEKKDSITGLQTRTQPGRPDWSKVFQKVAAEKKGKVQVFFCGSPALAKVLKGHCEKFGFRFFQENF

NADPH oxidase 2 (Homo sapiens), sequence (P04839 whole entry, looked up): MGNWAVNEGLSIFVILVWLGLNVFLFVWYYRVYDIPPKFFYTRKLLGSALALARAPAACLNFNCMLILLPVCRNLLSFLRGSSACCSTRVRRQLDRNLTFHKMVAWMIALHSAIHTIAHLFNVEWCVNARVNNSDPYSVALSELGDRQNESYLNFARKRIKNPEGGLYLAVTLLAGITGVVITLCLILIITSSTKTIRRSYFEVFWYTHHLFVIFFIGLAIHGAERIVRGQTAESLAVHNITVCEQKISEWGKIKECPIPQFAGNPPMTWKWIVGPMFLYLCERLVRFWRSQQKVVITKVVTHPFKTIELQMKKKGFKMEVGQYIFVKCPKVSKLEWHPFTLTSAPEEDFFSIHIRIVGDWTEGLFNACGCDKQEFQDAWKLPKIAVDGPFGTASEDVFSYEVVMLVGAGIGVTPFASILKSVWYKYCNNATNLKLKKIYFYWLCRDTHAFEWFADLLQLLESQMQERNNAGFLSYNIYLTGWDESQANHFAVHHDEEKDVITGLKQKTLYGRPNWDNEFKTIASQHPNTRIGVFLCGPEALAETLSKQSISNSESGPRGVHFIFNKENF
NADPH oxidase 4 (Homo sapiens), sequence (Q9NPH5 whole entry, looked up): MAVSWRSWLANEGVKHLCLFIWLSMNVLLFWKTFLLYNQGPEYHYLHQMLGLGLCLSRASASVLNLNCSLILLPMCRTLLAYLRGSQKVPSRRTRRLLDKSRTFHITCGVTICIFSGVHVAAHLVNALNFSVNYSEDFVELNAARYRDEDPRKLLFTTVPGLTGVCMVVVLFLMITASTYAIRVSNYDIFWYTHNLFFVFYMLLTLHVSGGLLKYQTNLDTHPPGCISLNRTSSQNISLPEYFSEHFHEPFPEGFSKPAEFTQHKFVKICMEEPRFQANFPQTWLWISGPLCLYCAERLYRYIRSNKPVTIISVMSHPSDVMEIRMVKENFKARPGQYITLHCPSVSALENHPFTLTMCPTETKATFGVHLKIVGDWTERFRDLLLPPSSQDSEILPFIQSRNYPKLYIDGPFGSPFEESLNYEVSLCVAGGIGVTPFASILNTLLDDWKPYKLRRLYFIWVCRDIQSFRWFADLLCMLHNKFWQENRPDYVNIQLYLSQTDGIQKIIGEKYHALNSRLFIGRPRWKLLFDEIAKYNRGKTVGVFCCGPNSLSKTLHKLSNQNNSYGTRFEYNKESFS
Torsin-1A (Homo sapiens), sequence (O14656 whole entry, looked up): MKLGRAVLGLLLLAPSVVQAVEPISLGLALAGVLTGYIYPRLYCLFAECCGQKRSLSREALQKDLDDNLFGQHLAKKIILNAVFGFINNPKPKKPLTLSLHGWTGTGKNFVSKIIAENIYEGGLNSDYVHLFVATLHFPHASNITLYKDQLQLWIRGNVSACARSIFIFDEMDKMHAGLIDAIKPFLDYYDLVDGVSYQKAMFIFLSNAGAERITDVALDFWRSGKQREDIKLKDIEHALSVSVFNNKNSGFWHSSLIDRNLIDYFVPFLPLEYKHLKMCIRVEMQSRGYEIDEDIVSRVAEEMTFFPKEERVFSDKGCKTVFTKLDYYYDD
Streptavidin (Streptomyces avidinii), sequence (P22629 whole entry, looked up): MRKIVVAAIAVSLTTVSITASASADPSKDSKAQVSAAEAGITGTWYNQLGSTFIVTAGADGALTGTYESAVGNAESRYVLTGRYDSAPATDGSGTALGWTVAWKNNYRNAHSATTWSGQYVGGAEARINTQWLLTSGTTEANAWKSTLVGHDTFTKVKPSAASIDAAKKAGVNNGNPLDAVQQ

Structure (SMILES)	composite z-score [1]	z-score [2]	z-score [3]	z-score [4]	z-score [5]	composite z-score [6]	composite z-score [7]	composite z-score (Torsin-1A (Homo sapiens) [8])	composite z-score (Torsin-1A (Homo sapiens) [9])	composite z-score [10]	z-score [11]	composite z-score [12]	z-score [13]	z-score [14]	z-score [15]	z-score [16]	z-score [17]	z-score [18]	z-score [19]	z-score [20]
COC(=O)[C@@]1(Cc2ccc(OC)cc2)[C@H]2c3cc(C(=O)N4CCCC4)n(Cc4ccc(Cl)c(C(F)(F)F)c4)c3C[C@H]2CN1C(=O)c1ccccc1	0.344	-3.32 (inactive)	0.237 (inactive)	0.0143 (inactive)	-0.218 (inactive)	1.59	0.728	0.557	1.28	-0.152	-0.557 (inactive)	1.19	1.24 (inactive)	-0.382 (inactive)	-0.397 (inactive)	-1.17 (inactive)	2.85	0.449 (inactive)	1.28 (inactive)	-4.74
O=C1N(CCS(=O)(=O)c2ccccc2)c2ccccc2C[C@]12N=C(c1ccc(OCCCO)cc1)O[C@@H]2c1ccccc1	0.553	-1.62 (inactive)	0.851 (inactive)	0.0219 (inactive)	-1.4 (inactive)	0.404	0.0944	0.903	1.41	0.372	-0.499 (inactive)	0.732	26.3 (active)	18.6 (active)	1.85 (inactive)	2.95 (inactive)	-0.18	-0.304 (inactive)	0.615 (inactive)	0.627
COc1ccc([Si](C)(C)[C@H]2[C@H](CC(=O)N3Cc4ccccc4C[C@H]3CO)O[C@@]3(C(=O)N(c4ccccc4)c4ccccc43)[C@@H]2C)cc1	0.479	-5.64 (inactive)	0.449 (inactive)	3.6 (inactive)	-1.16 (inactive)	0.968	0.0342	1.57	0.862	2.04	0.968 (inactive)	0.701	11.9 (active)	2.16 (inactive)	1.24 (inactive)	1.09 (inactive)	1.35	-1.56 (inactive)	-0.499 (inactive)	-2.51
Cc1ccc(S[C@]2(C(=O)NCCCN(C)C)CC(=O)N(C3Cc4ccccc4C3)[C@@H]2c2ccc(CO)cc2I)cc1	-0.283	-1.5 (inactive)	0.505 (inactive)	0.155 (inactive)	2.5 (inactive)	0.372	-0.182	-1.5	-1.04	-0.348	-0.759 (inactive)	-0.0882	4.32 (inactive)	0.903 (inactive)	0.925 (inactive)	0.352 (inactive)	-0.0249	0.914 (inactive)	-1.12 (inactive)	2.56
NC(=O)NCC#Cc1ccc2c(c1)[C@]1(C(=O)N2)[C@H](c2ccc(OCCO)cc2)N2[C@H](c3ccccc3)[C@H](c3ccccc3)OC(=O)[C@H]2[C@@H]1C(=O)NC[C@H](O)c1ccccc1	-0.138	-2.86 (inactive)	0.0532 (inactive)	-0.671 (inactive)	-0.648 (inactive)	0.079	-0.0195	-0.17	-0.288	0.398	2.63 (inactive)	0.0183	1.06 (inactive)	-0.573 (inactive)	-0.88 (inactive)	-1.81 (inactive)	0.713	2 (inactive)	0.314 (inactive)	0.742
COc1ccc([Si](C)(C)[C@@H]2[C@@H](CC(=O)N(CCO)Cc3ccccc3)O[C@]3(C(=O)N(Cc4ccc(I)cc4)c4ccccc43)[C@H]2C)cc1	0.29	-4.48 (inactive)	-0.129 (inactive)	-0.505 (inactive)	-0.905 (inactive)	0.349	1.22	0.402	0.603	2.01	0.452 (inactive)	1.03	5.81 (inactive)	1.02 (inactive)	0.408 (inactive)	0.794 (inactive)	0.421	0.454 (inactive)	1.6 (inactive)	1.55
[N-]=[N+]=Nc1ccccc1[C@@H]1OC(c2ccc(OCCCO)cc2)=N[C@]1(CCS(=O)(=O)c1ccccc1)C(=O)NCC(O)CO (stereo not given in full)	-0.0534	-1.33 (inactive)	-0.27 (inactive)	0.0827 (inactive)	0.0767 (inactive)	1.54	0.0051	1.37	1.61	-0.475	0.401 (inactive)	0.165	28.9 (active)	27.2 (active)	1.08 (inactive)	2.07 (inactive)	-0.158	-3.11 (inactive)	-0.18 (inactive)	-1.16
COc1ccc([Si](C)(C)[C@H]2[C@H](CCO)O[C@@]3(C(=O)N(Cc4cccc(N(C=O)c5ccccc5)c4)c4ccccc43)[C@@H]2C)cc1	0.313	-6.26 (inactive)	-0.914 (inactive)	-0.417 (inactive)	-1.56 (inactive)	1.21	-0.018	0.939	1.01	1.78	2.15 (inactive)	-0.339	2.24 (inactive)	2.47 (inactive)	1.1 (inactive)	1.82 (inactive)	1.91	-1.31 (inactive)	0.451 (inactive)	0.00518
CCOC(=O)C1=CC[C@@H](c2ccc(OC)cc2)N(S(=O)(=O)c2ccc(C)cc2)[C@H]1CC	0.174	-5.57 (inactive)	-0.785 (inactive)	-0.882 (inactive)	-0.0915 (inactive)	1.53	0.152	0.318	0.714	0.964	0.938 (inactive)	-0.0018	2.22 (inactive)	-0.258 (inactive)	-1.07 (inactive)	-1.62 (inactive)	1.27	0.0165 (inactive)	-0.911 (inactive)	0.209
